From ChEMBL document CHEMBL4513139, “CO-ADD screening of University of Strathclyde (UK) compounds”
Potency and affinity values are given separately.

How the values were obtained:
Staphylococcus aureus = details: Concentration 32 ug.mL-1; ASSAY_TEST Inhibition of Bacterial Growth; detection method Absorption (OD600); MEDIA CAMHB; plate type 384well; NBS; CORNING #3640; time 18 hr
Escherichia coli = details: Concentration 32 ug.mL-1; ASSAY_TEST Inhibition of Bacterial Growth; detection method Absorption (OD600); MEDIA CAMHB; plate type 384well; NBS; CORNING #3640; time 18 hr

Row | Structure (SMILES) | Inhibition (Staphylococcus aureus) | Inhibition (Escherichia coli)
1 | Cn1cc(NC(=O)c2cc(NC(=O)c3sc(N)nc3C(F)(F)F)cn2C)cc1C(=O)NCCN1CCOCC1.O=C(O)C(F)(F)F | 12.04% | -24.64%
2 | COC(=O)CCC(=O)Nc1cc(C(=O)Nc2cc(C(=O)NCCC(=N)N)n(C)c2)n(C)c1.O=C(O)C(F)(F)F | 0.86% | -6.39%
3 | CC(C)CCc1sc(NC(=O)c2cc(NC(=O)c3cc(NC(=O)CCC(=O)O)cn3C)cn2C)nc1C(=O)NCCCN(C)C.O=C(O)C(F)(F)F | 3.82% | -16.63%
4 | CN(C)CCCNC(=O)c1cc(NC(=O)c2cc(NC(=O)c3cc(NC(=N)N)cn3C)cn2C)cn1C.O=C(O)C(F)(F)F.O=C(O)C(F)(F)F | 14.94% | -3.99%
5 | CN(C)CCCNC(=O)c1cc(NC(=O)c2cc(NC(=O)c3cc4ccccc4cn3)cn2C)cn1C.O=C(O)C(F)(F)F | 20.5% | -10.84%
6 | Cn1cc(NC(=O)c2cc(NC(=O)c3ccc(/C=C/c4cccc(F)c4)cc3)cn2C)cc1C(=O)NCCN1CCOCC1.O=C(O)C(F)(F)F | 33.99% | -7.74%
7 | CN(C)CCCNC(=O)c1cc(NC(=O)c2cc(NC(=O)c3ccc(C(=O)O)cc3)cn2C)cn1C.O=C(O)C(F)(F)F | 10.82% | -6.1%
8 | Cc1ncc(CNc2ccc(C(C)(C)C)cc2)c(N)n1 | -2.14% | -7.27%
9 | COc1cccc(/C=C/c2ccc(C(=O)Nc3cc(C(=O)Nc4cc(C(=O)NCCN(C)C)n(C)c4)n(C)c3)cc2)c1.O=C(O)C(F)(F)F | 98.95% | 88.16%
10 | CN(C)CCCNC(=O)c1cc(NC(=O)c2cc(NC(=O)CCC(=O)O)cn2C)cn1C.O=C(O)C(F)(F)F | 5.68% | -8.32%
11 | CC(C)CCn1cc(NC(=O)c2cc(NC(=O)c3cc(NC(=N)c4ccccc4)cn3C)cn2C)cc1C(=O)NCCCN(C)C.O=C(O)C(F)(F)F.O=C(O)C(F)(F)F | 22.24% | -19.15%
12 | CC(C)n1cc(NC(=O)c2cc(NC(=O)c3cc(NC=O)cn3C(C)C)cn2C)cc1C(=O)NCCCN(C)C.O=C(O)C(F)(F)F | 2.98% | -12.14%
13 | Cn1cc(NC(=O)c2cc(NC(=O)c3cc(NC(=O)c4ccc(Cl)cc4Cl)cn3C)cn2C)cc1C(=O)NCCN1CCOCC1.O=C(O)C(F)(F)F | 45.87% | -8.53%
14 | COc1cccc(C(=N)Nc2cc(C(=O)Nc3cc(C(=O)Nc4cc(C(=O)NCCCN(C)C)n(C)c4)n(C)c3)n(C)c2)c1.O=C(O)C(F)(F)F.O=C(O)C(F)(F)F | -1.63% | -2.32%
15 | CC(=O)Nc1cc(C(=O)Nc2cc(C(=O)Nc3cc(C(=O)NCCCN(C)C)n(CCC(C)C)c3)n(C)c2)n(C)c1.O=C(O)C(F)(F)F | 9.82% | -19.43%
16 | COC(=O)CCC(=O)Nc1cc(C(=O)Nc2cc(C(=O)NCCCN(C)C)n(C)c2)n(C)c1.O=C(O)C(F)(F)F | 5.2% | -12.96%
17 | CCOC(=O)c1cc(NC(=O)c2cc(NC(=O)c3nc(N)sc3C(C)C)cn2C)cn1C | 29.56% | -5.15%
18 | Cc1ncc(CNc2ccc(Cl)cc2)c(N)n1 | -1.15% | 2.07%
19 | COC(=O)c1ccc(C(=O)Nc2cc(C(=O)Nc3cc(C(=O)NCCN4CCOCC4)n(C)c3)n(C)c2)cc1.O=C(O)C(F)(F)F | 12.57% | -5.56%
20 | COc1cccc(C(=N)Nc2cc(C(=O)Nc3cc(C(=O)NCCC(=N)N)n(C)c3)n(C)c2)c1.O=C(O)C(F)(F)F.O=C(O)C(F)(F)F | 96.74% | 3.74%
21 | CCOC(=O)c1cc(NC(=O)c2cc(NC(=O)c3nc(N)sc3CCC(C)C)cn2C)cn1C | 16.22% | -10.89%
22 | Cc1ncc(Cn2cc(CCC(=O)O)nn2)c(N)n1.O=C(O)C(F)(F)F | 15.37% | -17.36%
23 | Cc1ncc(CO)c(N)n1 | 1.81% | -19.21%
24 | Cc1ncc(CNc2ccc(F)cc2)c(N)n1 | 25.09% | -15.16%
25 | COCCOC1CCN(C(=O)c2cc(NC(=O)c3cc(NC(=O)c4ccc(/C=C/c5cnc6ccccc6c5)cc4)cn3C)cn2C)CC1 | 5.5% | 7.07%
